The whole screen tested about 69,000 compounds, of which about 8,600 (12%) showed an effect of 50% or more. The sample holds strong results, similar compounds and a random draw of the others, so the mix is not that of the screen.
test system: Plasmodium berghei; test: Screen against P. berghei liver stage (PbLuc), transformed with Luciferase, at 10uM; format: functional, HepG2; conditions: tested at 10 uM

Compound | INHIBITION [%]
O=C(Cc1cccc(Cl)c1)N[C@@H]1CCNC[C@H]1O | 0.547
c1cn(CCNc2nc(NC3CC3)nc3c2CCNCC3)nn1 | 53.6
Cc1cnn(C2CN(C(C)c3nc(-c4ccccc4)no3)C2)c1 (stereo not given) | 84
O=C(c1ccc(Cl)cc1)N1CCC(N2CCCCC2=O)CC1 | 27.5
O=C([C@@H]1CCO[C@@H]2CCN(CC3CCOCC3)C[C@H]21)N1CCCO1 | 34.4
Cc1cccc(=O)n1CCCNc1nc(N(C)C)nc2c1CCNCC2 | 7.93
CN(C)CCn1c(=O)oc2ccc(NC(=O)CC(C)(C)C)cc21 | -3.95
COc1coc(CN2CCCC3(CCC(=O)N(C4CC4)C3)C2)cc1=O (stereo not given) | 53.6
COCC(=O)N1Cc2nccn2CC(COc2cccnc2)C1 (stereo not given) | 29.3
CCN(C)c1ccc(CNS(=O)(=O)C2CCOCC2)cc1F | 50.1
Cc1cc(C2CCCN(S(=O)(=O)c3cn[nH]c3)C2)ccn1 (stereo not given) | 19.6
O=C(C1CCN(c2snc3ccccc23)CC1)N1CCCCCC1 | 36.2
CCN(CC(=O)Nc1cc(Cl)ccc1C)C(=O)c1ccncc1 | -10.8
Cn1cc(CN2CC[C@@H]3[C@@H]2CCN3Cc2ccc3c(c2)OCO3)cn1 | 60.5
CCc1cnc(CN(C)C(=O)NC2CCN(CC3CC3)C2)s1 (stereo not given) | 39.2
O=C(COCC(F)(F)C(F)F)N1CCC(c2ncc[nH]2)CC1 | 40.6
Cc1nn2cnnc2c(C)c1CCC(=O)Nc1nnc(C2CC2)s1 | -31.1
CC(C)(C)C(=O)N1CCC2(CNS(=O)(=O)c3cnccc3O2)C1 (stereo not given) | 53.2
O=C(CCc1cccnc1)N(Cc1ccsc1)CC1CCCO1 (stereo not given) | -9.86
O=C(Nc1cccnc1-n1cc(Cl)cn1)C1CCCCC1 | 52.6
CCN(C)c1ncnc2c1CCN(Cc1ccsc1)CC2 | -14.1
NC(=O)c1cc(CC2CCCN(c3cnccn3)C2)ncn1 (stereo not given) | -32.7
Cc1cc(C)c(CNC(=O)NCC2COc3ccccc3C2)c(=O)[nH]1 (stereo not given) | 17.5
Cn1nccc1-c1ncc2c(c1C(=O)O)CCN(Cc1ccccc1)C2 | 58.7

Compound | INHIBITION [%]
Cc1n[nH]c(C)c1C1CCCN1C(=O)NCC(=O)Nc1ccccc1 (stereo not given) | 22
Cc1cc(C(=O)NCCC(=O)N2CCCc3ccccc32)no1 | 1.51
NC1CCCN(C(=O)c2csc(-c3ccc(C(F)(F)F)cc3)n2)CC1 (stereo not given) | 32.4
O=C(CN1CCC(c2ccccc2)C1)NCC(F)(F)F (stereo not given) | 37.8
CCCOCCN1CCC2(CC1)CC(=O)N(Cc1cc(F)cc(F)c1)C2 | 64.1
CCc1ccc(CCC(=O)N2CCOCC2c2ncon2)cc1 (stereo not given) | 27.9
CCN1CCN(CC(C)(O)c2cccc(C(F)(F)F)c2)CC1 (stereo not given) | 20.1
OC1(CN2CCCC2)CCCN(Cc2cnc(-c3ccco3)nc2)C1 (stereo not given) | 61
COCCO[C@@H]1CCN(C(=O)c2ccc(C)o2)[C@@H]1Cc1cnn(C)c1 | 21.6
COC(=O)C(C)(C)NC(=O)c1cnc(C(C)(C)C)s1 | 25.1
CCn1cc(CNC(=O)c2nn(CC)cc2Br)cn1 | 76
COc1ccc2c(c1)C(C(=O)N(C)CCc1scnc1C)CC(=O)N2 (stereo not given) | 44.3
O=C(c1ccc(F)cc1F)N1C[C@@H]2CC[C@H]1CN(Cc1ccccc1)C2 | 41.5
CCS(=O)(=O)CCNC(=O)c1cc2n(n1)CCCO2 | -16.3
O=C(Cn1nnc(-c2ccc(F)cc2)n1)N1CCOCC(O)C1 (stereo not given) | 38.6
CC(C)C(=O)NCc1cccc(N2CCCCC2=O)c1 | 19.4
O=C1CC(NS(=O)(=O)c2ccc(Cl)cc2)CN1 (stereo not given) | 45.5
CCCC(=O)NC1CCCN(Cc2cccs2)C1 (stereo not given) | 7.24
O=C(NCCNc1ncccn1)N1CCN(c2nccs2)CC1 | -14.6
Cc1nc(CN2CCCC2Cn2ccnc2C(C)C)nc2ccccc12 (stereo not given) | 30.4
COc1ccccc1OCc1cc(C(=O)N2CCN[C@H](C)C2)n[nH]1 | 51.8
NCCC(=O)Nc1ccc(-c2ccccc2)cc1 | 14.5
CC(C)N(C)Cc1ncn2c1CN(C(=O)C1CCCO1)CCC2 (stereo not given) | 4.08
COC(=O)Cn1c(C)cc(=O)c2cc(F)ccc21 | 71.3

Compound | INHIBITION [%]
Cc1cccc(CN(Cc2ccc(C)o2)C2CC(C)(C)NC(C)(C)C2)n1 | 53.5
O=c1c(NCCc2ccc(O)cc2)c(NCc2ccco2)c1=O | 45.7
Cc1ccc(N2CC[C@H]3C[C@H](C(=O)NCc4ccco4)O[C@@H]3C2)cc1 | 40.1
CNC(=O)Cc1nc(CNc2ccc(SC)c(F)c2)cs1 | 80.7
CC(=O)NCC1CCC2(CCN(c3ncc(C(C)=O)c(C)n3)CC2)O1 (stereo not given) | 56.7
CC(O)CN1CCC(CNCc2cccc(Cl)c2)CC1 (stereo not given) | 24
CCc1ccc(C(=O)NCC2CCCN2CC)o1 (stereo not given) | 31.2
Cc1cccc(S(=O)(=O)NCC(C)N2CCN(C)CC2)c1Cl (stereo not given) | -38.2
CC(C)N(C)S(=O)(=O)c1ccc2c(c1)CCN(C(=O)c1ccccn1)C2 | -12.1
CC(C)c1cc2c(s1)NC(c1ccccc1)NC2=O (stereo not given) | 9.63
c1ncc2c(n1)CN(Cc1nc(-c3ccoc3)no1)CC2 | -21.87
Cc1nc(C)c(C(=O)NCc2nc3cccc(C)c3n2C)o1 | 88.8
CN1Cc2ccccc2CC2(CCN(C(=O)N3CCOCC3)CC2)C1=O | 26.5
Cc1ccc(-c2noc(C(C)NS(C)(=O)=O)n2)cc1 (stereo not given) | 1.8
Cc1nn(C)c(Cl)c1C1CCCN1CC(=O)Nc1cccnc1 (stereo not given) | 21.6
CN(C)Cc1ccccc1CN(C)c1ncnc2[nH]ccc12 | 52.2
COCCN1C(=O)[C@]2(CC[C@@H]3CN(Cc4ccccc4F)C[C@@H]32)N=C1C | 14.9
O=C(O)CNC(=O)Cc1csc(-c2cccc(Cl)c2)n1 | 44.9
O=C1COC2(CCN(Cc3ccncc3)CC2)CN1c1ccccc1 | -27.4
Cc1nc(N(C)C)nc(C)c1NC(=O)c1ccccc1C(F)(F)F | 46.3
O=C(CN1CC(c2nc(-c3ccco3)no2)C1)NCC1CCCO1 (stereo not given) | 17.7
Cc1cc(N(C)C)cc(C2CCN(S(=O)(=O)c3cccs3)C2)n1 (stereo not given) | 46.55

Reference: ChEMBL document CHEMBL4513216, “Probing the Open Global Health Chemical Diversity Library for Multistage-Active Starting Points for Next-Generation Antimalarials” (ACS Infect Dis, 2020)
